Source: PubChem BioAssay (NCI)
Compounds without any hit were thinned out: in the full panel of roughly 83,000, 20% have a hit.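 Activity criterion: percent growth below 10, measured after cells in 96-well plates were exposed to a single compound concentration for 48 hours.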 Values without a mark were called inactive. The source made the active and inactive calls.

Assays:
Assay in all cases: NCI-60 one-dose screen, 48 h (100 = growth as untreated, 0 = no growth, -100 = all killed)
SK-MEL-2 melanoma = conditions: 10 µM
EKVX NSCLC = conditions: 10 µM
SN12C renal = conditions: 10 µM
TK-10 renal = conditions: 10 µM unless noted
ACHN renal = conditions: 10 µM
CAKI-1 renal = conditions: 10 µM
A498 renal = conditions: 10 µM
CCRF-CEM leukemia = conditions: 10 µM
MOLT-4 leukemia = conditions: 10 µM

| Structure (SMILES) | growth (SK-MEL-2 melanoma) | growth (EKVX NSCLC) | growth (SN12C renal) | growth (TK-10 renal) | growth (ACHN renal) | growth (CAKI-1 renal) | growth (A498 renal) | growth (CCRF-CEM leukemia) | growth (MOLT-4 leukemia) |
| --- | --- | --- | --- | --- | --- | --- | --- | --- | --- |
| CCc1nc(N)nc(N)c1-c1ccc(Cl)cc1 | 105% | 74.9% | 64.7% | 104% | 40.9% | 91.4% | 87.7% | 68.4% | 56.4% |
| O=C1NC(=O)C2C(=O)NC(=O)C1C21CCc2ccccc21 (configuration not stated) | 118% | 90.1% | 100% | 145% | 95.6% | 77.7% | 137% | 78.6% | 111% |
| CC(=O)NC(N)=S | 111% | 118% | 104% | 100% | 104% | 100% | 112% | 86.7% | 77.4% |
| O=C1Cc2ccccc2C(=O)O1 | 103% | 107% | 101% | 110% | 111% | 99.9% | 123% | 85.8% | 85.4% |
| OCCN(CCO)C(=S)S | 121% | 96.3% | 102% | 110% | 109% | 93.1% | 114% | 104% | 121% |
| Cc1cc(NC(=O)CSCC(=O)O)no1 | 122% | 93.8% | 101% | 86.6% | 105% | 90% | 120% | 107% | 103% |
| CCCCC1(CC)COC(CCC)OC1 (configuration not stated) | 104% | 93.1% | 97.6% | 101% | 99.2% | 84.2% | 127% | 102% | 103% |
| CC(=O)CC(=O)N(C)C | 106% | 93.5% | 97% | 98.4% | 103% | 88.3% | 102% | 73.7% | 120% |
| CSc1[nH]c(=O)ncc1F | 117% | 101% | 101% | 109% | 95% | 91.5% | 101% | 91.2% | 117% |
| c1csc(-c2cc(-c3cc(-c4cccs4)[nH]n3)n[nH]2)c1 | 132% | 64.8% | 97.4% | 162% | 92.7% | 79.6% | 139% | 66.1% | 97.7% |
| CCOC(=O)c1cc(/C=C/c2cccc(Cl)c2)on1 | 113% | 75.4% | 86.2% | 111% | 90.9% | 91.3% | 110% | 67% | 99.9% |
| Cc1cc(C(C)(C)C)cc(C)c1Br | 105% | 100% | 100% | 113% | 104% | 93.5% | 104% | 92.2% | 99% |
| OCC1OC(OC2C(O)C(CO)OC2(CO)OC2OC(CO)C(O)C(O)C2O)C(O)C(O)C1O (configuration not stated) | 106% | 103% | 103% | 106% | 113% | 115% | 94.6% | 88.6% | 126% |
| COC(=O)C(C)Oc1ccc(OC#N)cc1 (configuration not stated) | 110% | 99.8% | 91.8% | 107% | 101% | 86.5% | 107% | 102% | 73.7% |
| CC(C)OC(C(=O)O)c1ccccc1 (configuration not stated) | 110% | 108% | 93.5% | 98.4% | 97.2% | 101% | 107% | 91.9% | 125% |
| CCCOC(=O)C(O)c1ccccc1 (configuration not stated) | 106% | 50.6% | 102% | 106% | 98.3% | 96.3% | 94.7% | 88.8% | 110% |
| c1c(-c2cc(C3CC3)[nH]n2)n[nH]c1C1CC1 | 104% | 76.6% | 102% | 106% | 99.3% | 97.6% | 97.6% | 67% | 95.2% |

| Structure (SMILES) | growth (SK-MEL-2 melanoma) | growth (EKVX NSCLC) | growth (SN12C renal) | growth (TK-10 renal) | growth (ACHN renal) | growth (CAKI-1 renal) | growth (A498 renal) | growth (CCRF-CEM leukemia) | growth (MOLT-4 leukemia) |
| --- | --- | --- | --- | --- | --- | --- | --- | --- | --- |
| Cc1ccc(C)n1-c1ccsc1C(=O)NNC(=O)C(Cl)Cl | 106% | 92.5% | 98.6% | 112% | 104% | 93.3% | 101% | 85.3% | 118% |
| Cc1cc2ccccc2c(O)c1C#N | 112% | 108% | 95.3% | 110% | 99.1% | 115% | 107% | 104% | 108% |
| CCS(=O)(=O)CCCl | 102% | 89.6% | 97.8% | 96.5% | 97.3% | 101% | 129% | 63.6% | 89.5% |
| O=C(Cc1nc2ccc([N+](=O)[O-])cc2nc1CC(=O)c1ccccc1)c1ccccc1 | 103% | 55.8% | 75% | 104% | 57% | 62.9% | 132% | 40.5% | 54.2% |
| CNC(=S)NC(C)(C)C | 122% | 96.2% | 102% | 96.8% | 108% | 92.6% | 112% | 88.6% | 106% |
| C=CCNc1ccccc1 | 95.5% | 108% | 94.1% | 95.7% | 101% | 114% | 119% | 93.6% | 95.4% |
| CC(=O)Cc1cc(-c2cc(CC(C)=O)[nH]n2)n[nH]1 | 111% | 89.8% | 94.2% | 92.4% | 95.1% | 87.7% | 99.3% | 101% | 114% |
| Nc1ncnc2[nH]ncc12 | -14.1% (active) | 30.4% | 14% | 1.19% (active) | 8.29% (active) | -9.29% (active) | 8.78% (active) | 13.1% | 25.9% |
| Nc1nc2c(c(-c3nc(N)nc4c3CCc3ccccc3-4)n1)CCc1ccccc1-2 | 134% | 89.9% | 102% | 131% | 95.1% | 76.9% | 125% | 107% | 115% |
| CN(C)CCN(C)CC(C)(C)C(=O)/C=C/c1ccc(Cl)cc1 | -25.6% (active) | -19.1% (active) | 2.97% (active) | 0.991% (active) | -27.3% (active) | 8.74% (active) | 10.4% | -9.31% (active) | -14.7% (active) |
| CCOC(=O)c1cc(/C=C/c2ccc(Cl)cc2Cl)on1 | 109% | 45.2% | 70.8% | 155% | 2.04% (active) | 42.9% | 133% | 19% | 32.5% |
| CC1(C)S(=O)(=O)OCCOS1(=O)=O | 115% | 94.8% | 101% | 93.2% | 106% | 93.9% | 101% | 78.8% | 102% |
| COC(=O)c1cc(-c2ccc(Cl)c(Cl)c2)[nH]c(=O)c1C#N | 120% | 94.4% | 93.7% | 103% | 94.8% | 87.5% | 125% | 104% | 107% |
| COc1ccc(C2OC(N)=C(O)C2=O)cc1OC (configuration not stated) | 117% | 94.3% | 96.1% | 104% | 96.9% | 92.7% | 109% | 98.2% | 109% |
| COc1ccc2c(c1)CCc1c-2n[nH]c1-c1[nH]nc2c1CCc1cc(OC)ccc1-2 | 61.7% | 59.8% | 91.6% | 109% | 57.8% | 53.2% | 109% | 41.8% | 50.4% |
| CCC(C#N)(CC)c1ccccc1 | 105% | 105% | 98% | 108% | 103% | 113% | 111% | 102% | 107% |
